Values joined by “and” are separate entries in the source; they are usually repeats but may differ in a detail not shown here. Equal values may be shown once. Results filed as inconclusive are left out. Active and inactive are the calls of the source.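 The calls were made as follows, unless noted: active = at least 20% inhibition of 6-phosphogluconate dehydrogenase activity; inactive = the rest.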
Key:
[1] = biological target: 6-phosphogluconate dehydrogenase, decarboxylating (Homo sapiens) (UniProt P52209); test: inhibition of human phosphogluconate dehydrogenase – biochemical, recombinant enzyme, NADPH absorbance, primary screen (AID 1159550); details: recombinant 6PGD, NADPH absorbance 341 nm; at 10 µM; stronger effect = higher value
Chain of 6-phosphogluconate dehydrogenase, decarboxylating (Homo sapiens) (P52209 whole entry, looked up): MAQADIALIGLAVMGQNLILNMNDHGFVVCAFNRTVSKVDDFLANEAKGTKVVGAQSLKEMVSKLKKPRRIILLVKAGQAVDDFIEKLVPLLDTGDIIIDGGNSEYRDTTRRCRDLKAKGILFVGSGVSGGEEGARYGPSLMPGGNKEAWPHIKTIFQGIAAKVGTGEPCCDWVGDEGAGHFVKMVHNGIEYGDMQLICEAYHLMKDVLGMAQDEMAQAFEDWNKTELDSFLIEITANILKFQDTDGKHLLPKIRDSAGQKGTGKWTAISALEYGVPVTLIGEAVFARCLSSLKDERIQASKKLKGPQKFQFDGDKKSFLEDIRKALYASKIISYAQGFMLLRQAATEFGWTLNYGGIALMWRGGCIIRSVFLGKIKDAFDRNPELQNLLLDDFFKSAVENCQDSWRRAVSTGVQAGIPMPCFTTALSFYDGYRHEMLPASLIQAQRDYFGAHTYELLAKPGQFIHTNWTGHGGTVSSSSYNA

[2] = MELAS cybrid and Rieske KO viability enhancers – cell-based, MELAS cybrids, Rieske KO mouse fibroblasts, CellTiter-Glo, primary screen (AID 1508586;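 active = mean z-score across replicates of 1.96 or higher in either the MELAS or the Rieske mutant cell line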;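 also: z relative to plate mean and SD of compound and empty wells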); details: low glucose
[3] = biological target: Mitogen-activated protein kinase 7 (Homo sapiens) (UniProt Q13164); test: Gal4-ERK5 driven luciferase induction – cell-based, HTS, primary screen (AID 1508626;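 active = luciferase signal above three times the same-plate solvent-only control wells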;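 also: luciferase driven by Gal4-ERK5 fusion binding five Gal4 sites before minimal TATA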); details: HeLa Gal4-ERK5 transactivation, 18 h, at 5 µM, stronger effect = higher value
Chain of Mitogen-activated protein kinase 7 (Homo sapiens) (Q13164 whole entry, looked up, the tested form may be a part): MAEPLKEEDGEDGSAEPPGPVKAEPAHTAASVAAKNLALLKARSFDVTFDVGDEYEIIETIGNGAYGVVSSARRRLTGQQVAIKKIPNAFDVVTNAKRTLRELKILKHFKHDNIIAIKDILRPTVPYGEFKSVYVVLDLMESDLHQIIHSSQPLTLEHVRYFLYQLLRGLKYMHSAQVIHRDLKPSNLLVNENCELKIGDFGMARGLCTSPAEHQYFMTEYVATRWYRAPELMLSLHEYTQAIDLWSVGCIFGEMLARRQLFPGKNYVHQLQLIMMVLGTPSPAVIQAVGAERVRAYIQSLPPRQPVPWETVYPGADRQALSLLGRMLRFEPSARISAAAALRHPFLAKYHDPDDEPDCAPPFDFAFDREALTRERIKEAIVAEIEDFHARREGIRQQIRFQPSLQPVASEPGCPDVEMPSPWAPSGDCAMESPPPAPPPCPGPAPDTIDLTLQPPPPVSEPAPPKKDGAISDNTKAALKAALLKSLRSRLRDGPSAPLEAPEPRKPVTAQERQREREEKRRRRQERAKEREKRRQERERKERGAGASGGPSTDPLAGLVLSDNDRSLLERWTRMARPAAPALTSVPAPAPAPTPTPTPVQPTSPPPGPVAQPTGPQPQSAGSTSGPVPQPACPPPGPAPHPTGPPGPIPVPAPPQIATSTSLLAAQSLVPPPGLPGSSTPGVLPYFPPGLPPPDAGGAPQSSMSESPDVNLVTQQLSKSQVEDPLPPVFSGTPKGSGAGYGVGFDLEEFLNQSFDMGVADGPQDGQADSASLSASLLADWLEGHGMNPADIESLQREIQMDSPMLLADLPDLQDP

[4] = compounds altering viability of human ES cells (AID 493140; call rule not given here;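 also: cells exposed to compounds for four days before counting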); details: human embryonic stem cell survival screen; stronger effect = higher value
[5] = P. berghei load reduction in hepatocytes – cell-based, HepG2, luciferase luminescence, HepG2 viability, primary screen (AID 624349; in the data active = parasite load remaining mostly below about 12%, no sharp cut-off; inactive = mostly above about 10%;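 also: 100% = mean of DMSO negative control wells on the same plate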); details: P. berghei liver stage in HepG2, luciferase luminescence, concentration not given here; parasite load remaining: stronger effect = lower value; viability: measured here: HepG2 viability without parasites
[6] = biological target: NAD(+) hydrolase SARM1 (Homo sapiens) (UniProt Q6SZW1); test: blocking NAD cleavage by SARM1 SAM-TIR – cell lysate, NAD-Glo luminescence (AID 1508614;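 active = compound whose remaining NAD level is above about 45 nM, limit read from the data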;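 also: higher remaining NAD means stronger inhibition of SARM1 NADase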); details: SAM-TIR HEK293T lysate NADase, at 1 µM, stronger effect = higher value
Chain of NAD(+) hydrolase SARM1 (Homo sapiens) (Q6SZW1 whole entry, looked up): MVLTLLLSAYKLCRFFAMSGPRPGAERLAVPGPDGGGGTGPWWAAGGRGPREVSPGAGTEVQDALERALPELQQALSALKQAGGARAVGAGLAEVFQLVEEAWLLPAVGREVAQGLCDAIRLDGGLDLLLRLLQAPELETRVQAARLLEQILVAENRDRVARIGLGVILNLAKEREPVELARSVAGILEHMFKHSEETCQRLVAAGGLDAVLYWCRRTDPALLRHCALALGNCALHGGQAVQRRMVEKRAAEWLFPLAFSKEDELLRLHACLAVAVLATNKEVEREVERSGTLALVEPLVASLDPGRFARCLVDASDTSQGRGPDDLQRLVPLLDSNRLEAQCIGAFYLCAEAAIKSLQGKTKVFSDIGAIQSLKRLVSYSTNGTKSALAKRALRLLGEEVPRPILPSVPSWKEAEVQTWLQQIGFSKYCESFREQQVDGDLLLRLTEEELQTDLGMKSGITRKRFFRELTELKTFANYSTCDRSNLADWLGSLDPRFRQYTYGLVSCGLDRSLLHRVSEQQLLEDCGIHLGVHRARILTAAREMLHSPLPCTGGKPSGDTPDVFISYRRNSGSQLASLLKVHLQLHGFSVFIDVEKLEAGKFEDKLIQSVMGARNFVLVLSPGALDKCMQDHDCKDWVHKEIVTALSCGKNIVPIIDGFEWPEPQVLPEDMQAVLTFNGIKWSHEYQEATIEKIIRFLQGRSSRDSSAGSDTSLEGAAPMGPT

[7] = viability loss with induced miR-34 in A549 – imaging, A549 dox-inducible miR-34, nuclei and caspase counts, primary screen (AID 1347080;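 active = compounds whose cell count with miR-34 switched on is under 0.7 times the count with it off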); details: A549 miR-34 inducible, Hoechst nuclei count, 48 h
[8] = biological target: ATP-dependent translocase ABCB1 (Homo sapiens) (UniProt P08183); test: P-glycoprotein substrate transport blockade – cell-based (AID 377; in the data active = fluorescence slope change above about 50%); details: MDR1-expressing cells, fluorescent substrate accumulation slope; stronger effect = higher value; concentration not given here
Chain of ATP-dependent translocase ABCB1 (Homo sapiens) (P08183 whole entry, looked up): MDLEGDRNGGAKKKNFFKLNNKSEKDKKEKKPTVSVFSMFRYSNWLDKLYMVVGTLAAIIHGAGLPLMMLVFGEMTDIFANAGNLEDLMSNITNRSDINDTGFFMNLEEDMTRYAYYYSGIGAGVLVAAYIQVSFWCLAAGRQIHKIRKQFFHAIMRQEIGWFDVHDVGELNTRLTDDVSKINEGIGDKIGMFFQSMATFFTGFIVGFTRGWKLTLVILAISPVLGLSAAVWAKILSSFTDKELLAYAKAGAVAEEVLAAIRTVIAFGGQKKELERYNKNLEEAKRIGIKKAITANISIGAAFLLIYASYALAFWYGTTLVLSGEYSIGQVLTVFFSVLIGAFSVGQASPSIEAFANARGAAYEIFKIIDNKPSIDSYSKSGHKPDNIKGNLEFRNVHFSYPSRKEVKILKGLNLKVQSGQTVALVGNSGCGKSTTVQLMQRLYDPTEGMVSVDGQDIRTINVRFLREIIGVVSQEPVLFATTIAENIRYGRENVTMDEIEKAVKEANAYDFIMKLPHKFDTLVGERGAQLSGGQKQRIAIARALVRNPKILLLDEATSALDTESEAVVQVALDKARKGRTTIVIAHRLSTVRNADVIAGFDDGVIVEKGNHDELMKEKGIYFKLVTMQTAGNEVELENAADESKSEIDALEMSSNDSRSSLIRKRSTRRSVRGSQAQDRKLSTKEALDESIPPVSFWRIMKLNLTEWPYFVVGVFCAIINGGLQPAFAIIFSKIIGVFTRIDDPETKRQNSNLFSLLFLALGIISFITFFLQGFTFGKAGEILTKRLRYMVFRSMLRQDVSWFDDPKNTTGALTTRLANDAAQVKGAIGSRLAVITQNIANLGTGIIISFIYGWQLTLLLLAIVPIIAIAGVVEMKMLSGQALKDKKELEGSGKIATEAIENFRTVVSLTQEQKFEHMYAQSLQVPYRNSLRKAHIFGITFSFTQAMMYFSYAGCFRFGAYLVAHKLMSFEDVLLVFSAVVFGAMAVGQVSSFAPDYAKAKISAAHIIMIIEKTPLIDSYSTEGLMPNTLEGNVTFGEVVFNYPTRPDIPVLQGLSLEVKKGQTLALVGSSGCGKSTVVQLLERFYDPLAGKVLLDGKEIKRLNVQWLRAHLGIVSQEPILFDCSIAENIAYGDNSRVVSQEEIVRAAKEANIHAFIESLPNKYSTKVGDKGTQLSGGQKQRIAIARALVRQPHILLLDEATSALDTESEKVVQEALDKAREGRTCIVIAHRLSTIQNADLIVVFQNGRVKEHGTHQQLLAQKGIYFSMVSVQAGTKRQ

[9] = MELAS cybrid survival, CellTiter-Glo 48 h, stronger effect = higher value
[10] = Rieske KO mouse fibroblast survival, CellTiter-Glo 72 h
[11] = stronger effect = lower value, cell number ratio, induced over uninduced
[12] = measured here: relative caspase fold change +Dox/-Dox
[13] = measured here: total cells with miR-34 induction, stronger effect = lower value
[14] = measured here: total cells without miR-34 induction

Question: Which results are given for CN1[C@@H]2CC[C@H]1CC(OC(c1ccccc1)c1ccccc1)C2 (stereo partly drawn)?
Answer: inhibition [1]: 13.6% (inactive); z-score [2, 9]: -0.23 (inactive); z-score [2, 10]: 0.0522; luciferase signal [3]: 52 AU (inactive)

Question: With CC(=O)O[C@H]1C[C@@]2(C)[C@@H](C[C@@H](O)[C@H]3[C@@]4(C)CC[C@@H](O)[C@@H](C)[C@@H]4CC[C@@]32C)/C1=C(\CCC=C(C)C)C(=O)O as the compound, how does the survival [4] read?
Answer: Its survival is 5.08 (inactive).

Question: And the parasite load remaining [5]?
Answer: Its parasite load remaining is 64.8% (inactive).

Question: And the viability [5]?
Answer: The viability was 78.6%.

Question: And the inhibition [1]?
Answer: The inhibition was 4.42% (inactive).

Question: And the remaining NAD [6]?
Answer: Its remaining NAD is 10 nM (inactive).

Question: And the luciferase signal [3]?
Answer: The luciferase signal was 128 AU (inactive).

Question: With COC(=O)C[C@H]1C2(C)CC34OC5(C)O[C@@]6([C@H](OC(C)=O)C(OC(C)=O)[C@]7(C)C(/C(=C(/O)C(C)C)C(=O)O[C@H]7c7ccoc7)[C@@]6(O5)[C@H](OC(C)=O)[C@@]3(O)C2OC(=O)C(C)C)[C@]14C (stereo partly drawn) as the compound, how does the inhibition [1] read?
Answer: Its inhibition is -3.02% (inactive).

Question: What about the luciferase signal [3] of the same compound?
Answer: The luciferase signal was 24 AU (inactive).

Question: With CC[C@H]1OC(=O)[C@H](C)C(=O)[C@H](C)[C@@H](O[C@@H]2O[C@H](C)C[C@H](N(C)C)[C@H]2O)[C@](C)(OC)C[C@@H](C)C(=O)[C@H](C)[C@H]2N(CCCCn3cnc(-c4cccnc4)c3)C(=O)O[C@]12C as the compound, how does the inhibition [1] read?
Answer: Its inhibition is -10.3% (inactive).

Question: And the remaining NAD [6]?
Answer: The remaining NAD was 10 nM (inactive).

Question: And the luciferase signal [3]?
Answer: Its luciferase signal is 48 AU (inactive).

Question: What does the source list for O=c1oc2ccccc2cc1O?
Answer: inhibition [1]: 15.9% (inactive); luciferase signal [3]: 36 AU (inactive)

Question: Which parasite load remaining [5] does the source give for C=C(C)[C@@H]1CC[C@]2(CO)CC[C@]3(C)[C@H](CC[C@@H]4[C@@]5(C)CC[C@H](O)C(C)(C)[C@@H]5CC[C@]43C)[C@@H]12 here?
Answer: Its parasite load remaining is 104% (inactive).

Question: And the viability [5]?
Answer: Its viability is 78.6%.

Question: And the inhibition [1]?
Answer: The inhibition was 1.58% (inactive).

Question: What about the fold change [7, 11] of the same compound?
Answer: Its fold change is 0.941 (inactive).

Question: And the fold change [7, 12]?
Answer: The fold change was 0.65.

Question: What about the cell count [7, 13] of the same compound?
Answer: The cell count was 8530.

Question: And the cell count [7, 14]?
Answer: Its cell count is 9060.

Question: And the luciferase signal [3]?
Answer: The luciferase signal was 44 AU (inactive).

Question: What does the source list for C[C@@H]1C[C@H]2[C@@H]3C[C@H](F)C4=CC(=O)C=C[C@]4(C)[C@@]3(F)[C@@H](O)C[C@]2(C)[C@@]1(O)C(=O)COC(=O)C(C)(C)C?
Answer: inhibition [1]: 8.08% (inactive); z-score [2, 9]: 0.627 (inactive); z-score [2, 10]: 0.671; remaining NAD [6]: 10 nM (inactive)

Question: With CCCCCC(=O)O[C@]1(C(C)=O)CC[C@H]2[C@@H]3CCC4=CC(=O)CC[C@]4(C)[C@H]3CC[C@@]21C as the compound, how does the inhibition [1] read?
Answer: The inhibition was -2.17% (inactive).

Question: And the remaining NAD [6]?
Answer: The remaining NAD was 10 nM (inactive).

Question: And the luciferase signal [3]?
Answer: The luciferase signal was 44 AU (inactive).

Question: Which results are given for Nc1nc(N)c2nc(CNc3ccc(C(=O)N[C@@H](CCC(=O)O)C(=O)O)cc3)cnc2n1?
Answer: inhibition [1]: -4.2% (inactive); remaining NAD [6]: 10 nM (inactive)

Question: Which results are given for CN[C@@H]1[C@H](O[C@H]2[C@H](O[C@H]3[C@H](O)[C@@H](O)[C@H](N=C(N)N)[C@@H](O)[C@@H]3N=C(N)N)O[C@@H](C)[C@]2(O)CO)O[C@@H](CO)[C@H](O)[C@H]1O?
Answer: inhibition [1]: -14.8% (inactive); remaining NAD [6]: 10 nM (inactive); luciferase signal [3]: 68 AU (inactive)

Question: What does the source list for CC1=CC(=O)C2=C(C)CC[C@@H]3[C@H](OC(=O)[C@H]3C)[C@@H]12?
Answer: survival [4]: 21.9 (inactive); parasite load remaining [5]: 69.2% (inactive); viability [5]: 75.3%; inhibition [1]: -50% (inactive); fold change [7, 11]: 0.934 (inactive); fold change [7, 12]: 0.653; cell count [7, 13]: 9100; cell count [7, 14]: 9750; luciferase signal [3]: 76 AU (inactive)

Question: For CC[C@@H](C(=O)[C@@H](C)[C@@H](O)[C@H](C)CCc1ccc(C)c(O)c1C(=O)O)[C@H]1O[C@](CC)([C@H]2CC[C@](O)(CC)[C@H](C)O2)C[C@@H]1C, which parasite load remaining [5] is on record?
Answer: The parasite load remaining was -0.295% (active).

Question: And the viability [5]?
Answer: The viability was 110%.

Question: And the inhibition [1]?
Answer: The inhibition was -6.18% (inactive).

Question: What about the fold change [7, 11] of the same compound?
Answer: The fold change was 1.02 (inactive).

Question: What about the fold change [7, 12] of the same compound?
Answer: Its fold change is 1.03.

Question: What about the cell count [7, 13] of the same compound?
Answer: The cell count was 2440.

Question: What about the cell count [7, 14] of the same compound?
Answer: Its cell count is 2390.

Question: And the luciferase signal [3]?
Answer: The luciferase signal was 44 AU (inactive).

Question: For COC(=O)[C@H]1[C@H]2C[C@H]3c4[nH]c5ccccc5c4CCN3C[C@@H]2CC[C@@H]1O, which fluorescence slope change [8] is on record?
Answer: Its fluorescence slope change is 53.3% (active).

Question: And the survival [4]?
Answer: The survival was 13.8 (inactive).

Question: And the parasite load remaining [5]?
Answer: The parasite load remaining was 108% (inactive) and 79.2% (inactive).

Question: And the viability [5]?
Answer: The viability was 116% and 77.6%.

Question: And the inhibition [1]?
Answer: Its inhibition is 7.89% (inactive).

Question: What about the fold change [7, 11] of the same compound?
Answer: Its fold change is 0.836 (inactive).

Question: What about the fold change [7, 12] of the same compound?
Answer: Its fold change is 1.95.

Question: What about the cell count [7, 13] of the same compound?
Answer: Its cell count is 8660.

Question: And the cell count [7, 14]?
Answer: The cell count was 10400.

Question: And the luciferase signal [3]?
Answer: The luciferase signal was 44 AU (inactive).

Question: With CC12CC[C@H](CC1=O)C2(C)C as the compound, how does the parasite load remaining [5] read?
Answer: Its parasite load remaining is 74.1% (inactive) and 58.3% (inactive).

Question: And the viability [5]?
Answer: The viability was 75% and 94.1%.

Question: And the inhibition [1]?
Answer: Its inhibition is 13.3% (inactive).

Question: And the fold change [7, 11]?
Answer: Its fold change is 0.849 (inactive).

Question: And the fold change [7, 12]?
Answer: The fold change was 0.856.

Question: What about the cell count [7, 13] of the same compound?
Answer: Its cell count is 10900.

Question: What about the cell count [7, 14] of the same compound?
Answer: Its cell count is 12800.

Question: Which results are given for C[C@H]1[C@H]2CC[C@H]3[C@@H]4CC=C5C[C@@H](N(C)C)CC[C@]5(C)[C@H]4CC[C@]23CN1C?
Answer: fluorescence slope change [8]: 56.7% (active); survival [4]: 4.83 (inactive); parasite load remaining [5]: 168% (inactive) and 68.7% (inactive); viability [5]: 102% and 76.1%; inhibition [1]: 13.8% (inactive); fold change [7, 11]: 0.82 (inactive); fold change [7, 12]: 1.54; cell count [7, 13]: 8300; cell count [7, 14]: 10100; luciferase signal [3]: 40 AU (inactive)

Question: For CCc1cn([C@H]2C[C@H](O)[C@@H](CO)O2)c(=O)[nH]c1=O, which inhibition [1] is on record?
Answer: The inhibition was -4.52% (inactive).

Question: And the remaining NAD [6]?
Answer: Its remaining NAD is 10 nM (inactive).

Question: What about the luciferase signal [3] of the same compound?
Answer: The luciferase signal was 64 AU (inactive).

Question: Which results are given for CCCCC[C@@H](O)[C@H]1C(=O)O[C@H](C)[C@@H](O)/C=C/C=C/C=C/C=C/C=C(\C)[C@@H](O)C[C@H](O)C[C@H](O)C[C@H](O)C[C@H](O)C[C@H](O)C[C@@H]1O?
Answer: inhibition [1]: 6.12% (inactive); fold change [7, 11]: 1.04 (inactive); fold change [7, 12]: 1.06; cell count [7, 13]: 6150; cell count [7, 14]: 5900; luciferase signal [3]: 72 AU (inactive)

Question: Which inhibition [1] does the source give for CC(=O)[C@@]1(O)CC[C@H]2[C@@H]3C=C(Cl)C4=CC(=O)[C@@H]5C[C@@H]5[C@]4(C)[C@H]3CC[C@@]21C here?
Answer: Its inhibition is 3.58% (inactive).

Question: And the remaining NAD [6]?
Answer: The remaining NAD was 10 nM (inactive).

Question: And the luciferase signal [3]?
Answer: The luciferase signal was 32 AU (inactive).
